# Experimental data published in the supplement of paper PMC8728848.
# The full list was thinned out, with the strongest signals kept by preference.
# System: Neu5Ac(a2-3)Gal(b1-4)[Fuc(a1-3)]GlcNAc(b1-6)[Gal(b1-3)]GalNAc
# Assay: glycan array binding signal (z-score within array); higher = stronger binding
# Settings: glycan notation: IUPAC condensed, linker removed
# Summary of the method: (§1)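 Negative Z-scores can be read as non-binding. The Z-score is calculated within each array and then averaged across arrays of one protein sequence at different concentrations or buffers and across linkers. Arrays, 3228 in all, were curated from the Consortium for Functional Glycomics database and kept only where the protein sequence was available.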
# Sequence of Neurocan (Homo sapiens), O14594 (O14594 other isoform, or with tags, fused parts or gaps): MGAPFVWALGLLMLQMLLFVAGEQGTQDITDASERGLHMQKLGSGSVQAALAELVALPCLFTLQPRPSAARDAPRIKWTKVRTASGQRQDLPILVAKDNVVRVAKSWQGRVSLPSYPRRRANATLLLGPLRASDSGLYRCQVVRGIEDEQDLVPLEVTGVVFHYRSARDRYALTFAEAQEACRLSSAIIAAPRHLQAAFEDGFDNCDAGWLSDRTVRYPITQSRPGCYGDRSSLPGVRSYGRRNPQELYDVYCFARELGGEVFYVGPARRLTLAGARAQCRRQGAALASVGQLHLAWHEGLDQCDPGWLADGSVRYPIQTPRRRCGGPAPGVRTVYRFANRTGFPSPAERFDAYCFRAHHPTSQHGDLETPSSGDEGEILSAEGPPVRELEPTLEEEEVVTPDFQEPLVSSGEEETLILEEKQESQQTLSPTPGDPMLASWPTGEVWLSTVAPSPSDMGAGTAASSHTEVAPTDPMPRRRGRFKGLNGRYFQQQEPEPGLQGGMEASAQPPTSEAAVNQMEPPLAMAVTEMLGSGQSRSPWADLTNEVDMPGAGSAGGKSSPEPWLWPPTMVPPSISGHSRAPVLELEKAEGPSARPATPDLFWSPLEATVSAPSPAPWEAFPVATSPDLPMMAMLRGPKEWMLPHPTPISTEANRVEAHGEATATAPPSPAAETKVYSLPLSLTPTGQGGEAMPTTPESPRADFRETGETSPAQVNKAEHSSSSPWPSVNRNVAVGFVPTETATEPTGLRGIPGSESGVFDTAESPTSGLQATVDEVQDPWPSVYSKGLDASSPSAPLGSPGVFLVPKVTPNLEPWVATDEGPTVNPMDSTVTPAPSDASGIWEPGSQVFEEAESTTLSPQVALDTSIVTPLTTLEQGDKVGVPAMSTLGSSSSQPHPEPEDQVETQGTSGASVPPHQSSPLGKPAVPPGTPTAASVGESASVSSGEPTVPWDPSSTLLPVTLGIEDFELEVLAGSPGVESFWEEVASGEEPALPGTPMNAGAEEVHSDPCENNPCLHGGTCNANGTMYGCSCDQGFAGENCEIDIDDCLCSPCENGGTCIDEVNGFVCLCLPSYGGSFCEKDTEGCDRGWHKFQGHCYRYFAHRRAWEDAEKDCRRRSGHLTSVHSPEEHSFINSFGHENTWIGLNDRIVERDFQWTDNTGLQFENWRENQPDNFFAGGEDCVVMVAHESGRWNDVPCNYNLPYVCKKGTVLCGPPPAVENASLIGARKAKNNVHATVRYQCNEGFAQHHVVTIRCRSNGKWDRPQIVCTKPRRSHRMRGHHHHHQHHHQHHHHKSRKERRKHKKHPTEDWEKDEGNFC
# Sequence of 6RG (Lolium perenne), B9U140 (B9U140 entry or part of it): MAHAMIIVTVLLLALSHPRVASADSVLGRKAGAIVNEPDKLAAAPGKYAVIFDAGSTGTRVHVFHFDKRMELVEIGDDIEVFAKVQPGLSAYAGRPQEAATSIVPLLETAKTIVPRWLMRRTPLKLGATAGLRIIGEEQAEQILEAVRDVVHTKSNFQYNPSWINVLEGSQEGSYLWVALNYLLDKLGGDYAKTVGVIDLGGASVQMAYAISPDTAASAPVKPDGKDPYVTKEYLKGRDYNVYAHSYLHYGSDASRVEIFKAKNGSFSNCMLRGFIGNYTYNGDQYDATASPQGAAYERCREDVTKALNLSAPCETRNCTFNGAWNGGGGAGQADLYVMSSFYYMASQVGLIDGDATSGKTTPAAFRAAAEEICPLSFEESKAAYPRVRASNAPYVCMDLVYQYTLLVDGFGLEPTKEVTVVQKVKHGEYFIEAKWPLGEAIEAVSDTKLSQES
# Sequence of Regenerating Gene IV (Homo sapiens), Q9BYZ8 (Q9BYZ8 whole entry, looked up): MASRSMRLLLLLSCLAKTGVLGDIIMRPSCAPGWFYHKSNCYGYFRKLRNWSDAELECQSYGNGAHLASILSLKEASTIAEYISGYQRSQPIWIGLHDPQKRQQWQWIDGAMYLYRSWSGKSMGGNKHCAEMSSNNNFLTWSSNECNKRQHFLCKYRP
# Sequence of wLAT-1A (Homo sapiens), Q01650 (Q01650 whole entry): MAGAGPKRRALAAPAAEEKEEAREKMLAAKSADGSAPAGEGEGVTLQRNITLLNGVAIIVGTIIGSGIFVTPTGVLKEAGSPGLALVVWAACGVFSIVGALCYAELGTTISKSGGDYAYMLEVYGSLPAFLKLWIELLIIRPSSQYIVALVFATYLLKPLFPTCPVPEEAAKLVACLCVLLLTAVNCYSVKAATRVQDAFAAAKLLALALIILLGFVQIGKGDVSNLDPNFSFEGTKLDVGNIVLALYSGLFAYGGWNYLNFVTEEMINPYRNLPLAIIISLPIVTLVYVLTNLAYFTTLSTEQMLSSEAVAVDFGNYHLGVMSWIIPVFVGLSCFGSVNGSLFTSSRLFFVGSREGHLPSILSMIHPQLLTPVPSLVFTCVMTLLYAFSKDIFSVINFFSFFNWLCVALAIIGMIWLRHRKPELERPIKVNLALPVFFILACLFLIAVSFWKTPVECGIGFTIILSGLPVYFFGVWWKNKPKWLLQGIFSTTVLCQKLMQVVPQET
row,Substance,glycan array binding signal (z-score)
1,"Regenerating Gene IV (Homo sapiens), Q9BYZ8",0.692
2,"Neurocan (Homo sapiens), O14594",3.52
3,MpAFP RI GFP (Marinomonas primoryensis),0.494

# System: Neu5Ac(a2-3)Gal6S(b1-4)GlcNAc
# Assay: as above
# Settings: glycan notation: IUPAC condensed, linker removed
# Summary of the method: as §1
row,Substance,glycan array binding signal (z-score)
1,"wLAT-1A (Homo sapiens), Q01650",0.097
2,"Siglec-8 (Homo sapiens), Q9NYZ4",16.9
3,"Neurocan (Homo sapiens), O14594",-1.3
4,"6RG (Lolium perenne), B9U140",1.4
5,MpAFP RI GFP (Marinomonas primoryensis),-0.72
